The text below walks through data of ChEMBL document CHEMBL4888484, “Replenishing the malaria drug discovery pipeline: Screening and hit evaluation of the MMV Hit Generation Library 1 (HGL1) against asexual blood stage Plasmodium falciparum ,using a nano luciferase reporter read-out” (2022).

Usually % Inhibition stands for the relative decrease from the control value, in per cent.

Screen size: about 150,000 compounds; about 540 (0.36%) showed an effect of 50% or more. The full list was thinned out, with strong results kept by preference.

The test system of the assay is Plasmodium falciparum. The assay can be described thus: Primary screen in NF54 nanoGlo assay, in single point, at 2uM, 72h; a lower Z score goes with more inhibition. The class given is functional, Erythrocyte. The conditions noted are these: timepoint 72 hour.
For `CCOC(=O)N1CC[C@H](NC2(c3cc(F)ccc3F)CC2)C1`, the “% Inhibition” value is on record as -9% and the Z score was determined as 1.36.
As for `O=C(CCCc1ccccc1)Nc1cc(C2CC2)nn1-c1nc(-c2ccccc2)cc(=O)[nH]1`, the “% Inhibition” value amounted to 54% and the Z score is -8.76.
The like results for `Cc1cc(C)c2nc(C)cc(Nc3ccc(O)cc3)c2c1` were, in that order, 85% and -12.86.
As to `O=C(Cc1ccc(N(Cc2cccc(F)c2)C(=O)C2CCCC2)cc1)NCCN1CCCC1`, the “% Inhibition” value is reported as 25% and the Z score is recorded as -2.85.
On to `C=CCOCC(O)CN(Cc1c(-c2ccccc2)noc1N1CCCCC1C)CC1CCCO1` (stereo not drawn), for which the “% Inhibition” value is 30% and the Z score is given as -0.88.
Regarding `N#Cc1ccccc1OCCN1CCS(=O)(=O)CC1`, the “% Inhibition” value is listed as -3% and the Z score amounted to 0.38.
With `O=C(Nc1ccc(-c2c3ccccc3c(-c3ccc(NC(=O)c4cccc5ccccc45)cc3)c3ccccc23)cc1)c1cccc2ccccc12`, the “% Inhibition” value is recorded as -8% and the Z score was 1.08.
The like results for `Cc1ccccc1S(=O)(=O)N1CCN(c2c(C)n(-c3ccccc3)c(=O)n(C)c2=O)CC1` were, in that order, 36% and -0.1.
In the case of `CN(CC(c1ccccc1)c1ccccc1)[C@H]1COC[C@@H]1O`, the “% Inhibition” value amounted to -10% and the Z score is given as 1.87.
As to `CC(COC1CCOC1)NC(=O)C1CCC(=O)C(C)C1` (stereo not drawn), the “% Inhibition” value amounted to -1% and the Z score is listed as 0.21.
Regarding `Cc1cc(Nc2ccc(C)c(Cl)c2)c2cccc(C)c2n1`, the “% Inhibition” value was found to be 23% and the Z score is -2.05.
On the same counts, the results for `CNC(=O)CCCN(C)c1ccnc2cc(Br)cnc12` are -9% and 1.06.
Consider `Cc1ccc(C)c(N/C(=N\OCc2ccc(Cl)cc2)c2nonc2N)c1`, for which the “% Inhibition” value worked out at -1% and the Z score is listed as 0.28.
For the molecule `CCc1nc(O)c(C(=O)N2CCOc3cc(F)c(F)cc32)cc1C`, the “% Inhibition” value is reported as -5% and the Z score amounted to 0.67.
For `CC(C)(C)OC(=O)N1CCC2(CC1)NN=C1C=C(N3CCN(c4ccccc4F)CC3)N=CN12`, the “% Inhibition” value was 50% and the Z score was 1.26.
Consider `CC[C@H](C)NC(=O)c1sc2nc(C)c(C(=O)Nc3ccc(C)cc3C)c(-c3cccs3)c2c1N`, for which the “% Inhibition” value is 17% and the Z score is on record as -2.61.
Turning to `O=C(OCC(F)(F)F)N1CCOCC1`, the “% Inhibition” value is on record as 1% and the Z score worked out at -0.08.
On the same counts, the results for `CN(c1cnn(C)c1)S(=O)(=O)c1ccccc1` are -12% and 1.93.
On to `CCn1cc(C#N)c(=O)c2cc(F)c(N3CCN(Cc4ccccc4)CC3)cc21`, for which the “% Inhibition” value was 68% and the Z score is reported as -7.22.
The like results for `Cc1nc(O)nc(O)c1CN1CCOCC1` were, in that order, -10% and 1.65.
`CN(C)CCN(Cc1ccsc1)C(=O)c1cc2cc(F)ccc2[nH]1`: the “% Inhibition” value is -5% and the Z score came out at 0.68.
In the case of `Cc1ccc(N2S(=O)(=O)c3ccccc3S2(=O)=O)cc1`, the “% Inhibition” value came out at 4% and the Z score came to -0.44.
On the same counts, the results for `O=C(COc1ccc(Br)cc1F)N[C@@H](C(=O)O)c1ccc(F)c(F)c1` are -17% and 2.1.
As to `CCN1CCN(C2CCN(c3ncc(F)c(OC)n3)CC2)CC1`, the “% Inhibition” value is 51% and the Z score was -7.32.
